Results reported in PubChem BioAssay AID1159580 (chemical genetic matrix, 2015).
Values joined by “and” are separate entries in the source; they are usually repeats but may differ in a detail not shown here. Equal values may be shown once. Out of some 5,500 compounds screened, about 2,000 (36%) were called active. Not shown: some 18% with an inconclusive outcome. No stated cut-off is given here; in the data, active means normalized growth mostly below about 0.91 (no sharp cut-off); inconclusive means no clear call, values can overlap the other calls; inactive means mostly above about 0.92. Some of the results follow.

Assay: chemical genetic growth profiling, strain panel (AID 1159580);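 further: tested at 20 µM; growth read once vehicle control cultures reached saturation at 30 °C; 1 = growth at the plate median or of vehicle wells; lower values mean less growth of the strain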
Conditions: S. cerevisiae deletion strains, growth OD

Measured: normalized growth

CC(=O)S[C@@H]1CC2=CC(=O)CC[C@]2(C)[C@H]2CC[C@@]3(C)[C@@H](CC[C@@]34CCC(=O)O4)C12 (some centres undefined)
inactive: locus YAL013W, strain DEP1, hits give low values 1 | locus YAL021C, strain ccr4, hits give low values 1.01 | locus YAL026C, strain drs2, hits give low values 1.01 | locus YAL030W, strain snc1, hits give low values 1.01 | locus YBL061C, strain skt5, hits give low values 1.02 | locus YBR009C, strain hhf1, hits give low values 0.98 | locus YBR021W, strain FUR4, hits give low values 0.992 | locus YBR023C, strain chs3, hits give low values 1.01 | locus YBR171W, strain sec66, hits give low values 1.03 | locus YBR229C, strain ROT2, hits give low values 0.997 | locus YBR231C, strain swc5, hits give low values 1.04 | locus YBR279W, strain paf1, hits give low values 1.01 | locus YCL011C, strain gbp2, hits give low values 0.984 | locus YCL016C, strain dcc1, hits give low values 0.993 | locus YCL029C, strain bik1, hits give low values 1.03 | locus YCL061C, strain MRC1, hits give low values 1.04 | locus YCL069W, strain vba3, hits give low values 1.01 | locus YCR088W, strain abp1, hits give low values 1.01 | locus YDL005C, strain med2, hits give low values 1.01 | locus YDL035C, strain GPR1, hits give low values 1.01 | locus YDL040C, strain nat1, hits give low values 1.01 | locus YDL074C, strain BRE1, hits give low values 1.01 | locus YDL101C, strain DUN1, hits give low values 1.01 | locus YDL134C, strain PPH21, hits give low values 1.01 | locus YDL185W, strain tfp1, hits give low values 1.01 | locus YDL192W, strain arf1, hits give low values 1.03 | locus YDR001C, strain nth1, hits give low values 1 | locus YDR069C, strain doa4, hits give low values 1.03 | locus YDR101C, strain arx1, hits give low values 1.03 | locus YDR137W, strain rgp1, hits give low values 1 | locus YDR150W, strain NUM1, hits give low values 1 | locus YDR159W, strain sac3, hits give low values 0.972 | locus YDR162C, strain NBP2, hits give low values 1 | locus YDR195W, strain ref2 1.05 | locus YDR297W, strain sur2, hits give low values 1.02 | locus YDR318W, strain mcm21, hits give low values 1.02 | locus YDR334W, strain swr1, hits give low values 1 | locus YDR335W, strain msn5, hits give low values 1.02 | locus YDR388W, hits give low values 1.03 | locus YDR392W, strain spt3, hits give low values 0.951 | locus YDR502C, strain sam2, hits give low values 1.02 | locus YEL003W, strain gim4, hits give low values 1.01 | locus YEL037C, strain rad23, hits give low values 1.01 | locus YEL061C, strain CIN8 (second series), hits give low values 1.01 | locus YEL061C, strain CIN8, hits give low values 0.963 | locus YER015W, strain faa2, hits give low values 1.02 | locus YER016W, strain bim1, hits give low values 1 | locus YER110C, hits give low values 1.03 | locus YER111C, strain swi4, hits give low values 1.01 | locus YER155C, strain BEM2 (second series), hits give low values 1.07 | locus YER155C, strain BEM2, hits give low values 1.01 | locus YER167W, strain BCK2, hits give low values 1.01 | locus YFR010W, strain ubp6, hits give low values 1.02 | locus YGL078C, strain dbp3, hits give low values 1.03 | locus YGL086W, strain mad1, hits give low values 0.998 | locus YGL167C, strain pmr1, hits give low values 1.03 | locus YGL173C, strain kem1, hits give low values 1.02 | locus YGL227W, strain vid30, hits give low values 0.997 | locus YGL240W, strain doc1, hits give low values 1.05 | locus YGL248W, strain PDE1, hits give low values 1.01 | locus YGL253W, strain hxk2, hits give low values 0.97 | locus YGR078C, strain PAC10, hits give low values 0.984 | locus YGR135W, strain pre9, hits give low values 1.02 | locus YGR252W, strain gcn5, hits give low values 1 | locus YHR013C, strain ard1, hits give low values 1.01 | locus YHR027C, strain rpn1, hits give low values 1.01 | locus YHR030C, strain SLT2, hits give low values 0.996 and 1.06 | locus YHR079C, strain IRE1 (second series), hits give low values 1.03 | locus YHR079C, strain IRE1, hits give low values 1.08 | locus YHR094C, strain hxt1, hits give low values 1.03 | locus YHR129C, strain ARP1, hits give low values 1 | locus YHR142W, strain chs7, hits give low values 1 | locus YHR200W, strain rpn10, hits give low values 1.02 | locus YIL066C, strain RNR3, hits give low values 1 | locus YIL073C, strain SPO22, hits give low values 1.05 | locus YIL125W, strain kgd1, hits give low values 1.02 | locus YIR030C, strain dcg1, hits give low values 1.02 | locus YJL092W, strain hpr5, hits give low values 1.01 | locus YJL095W, strain BCK1 (second series), hits give low values 0.996 | locus YJL095W, strain BCK1, hits give low values 1 and 1.02 | locus YJL115W, strain asf1, hits give low values 1.02 | locus YJL129C, strain trk1, hits give low values 1.02 | locus YJL134W, strain LCB3, hits give low values 1 | locus YJL154C, strain vps35, hits give low values 1.02 | locus YJL164C, strain tpk1, hits give low values 0.983 | locus YJL166W, strain qcr8, hits give low values 1.04 | locus YJL168C, strain set2, hits give low values 1.02 | locus YJL187C, strain SWE1 (second series), hits give low values 1 | locus YJL187C, strain SWE1, hits give low values 1.02
